PubChem BioAssay (NCI)
This is part of a sample that, as a whole, favours compounds with a hit. Of some 83,000 tested, about 20% had one in any assay.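 Step 1: grow cells in 96-well plates. Step 2: add test compound at a single concentration. Step 3: incubate 48 h. Step 4: record percent growth.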 Values without a mark were called inactive. Active and inactive are the calls of the source. The calls were made as follows: active = growth percent below 10; inactive = the rest.

What was measured:
Assay in all cases: NCI-60 one-dose screen, 48 h (100 = growth as untreated, 0 = no growth, -100 = all killed)
Conditions in all cases: 10 µM unless noted
HCT-15 colon = test system: HCT-15 colon
HT29 colon = test system: HT29 colon
SNB-75 CNS = test system: SNB-75 CNS
SNB-19 CNS = test system: SNB-19 CNS
U251 CNS = test system: U251 CNS
PC-3 prostate = test system: PC-3 prostate
SK-MEL-5 melanoma = test system: SK-MEL-5 melanoma
UACC-62 melanoma = test system: UACC-62 melanoma
LOX IMVI melanoma = test system: LOX IMVI melanoma
SK-MEL-28 melanoma = test system: SK-MEL-28 melanoma

Row | SMILES | growth (HCT-15 colon) | growth (HT29 colon) | growth (SNB-75 CNS) | growth (SNB-19 CNS) | growth (U251 CNS) | growth (PC-3 prostate) | growth (SK-MEL-5 melanoma) | growth (UACC-62 melanoma) | growth (LOX IMVI melanoma) | growth (SK-MEL-28 melanoma)
1 | CN1C(=O)N(C)C2C1NC(=S)N2/N=C/C=C/c1ccccc1[N+](=O)[O-] (stereo not given) | 29% | 2.85% (active) | -5.19% (active) | 37% | 20.2% | 17.3% | 11.8% | 26.4% | 31.6% | 56.7%
2 | O=C1N[C@@H]2[C@@H](O)[C@@H](O)[C@H](O)C[C@H]2c2cc3c(c(O)c21)OCCO3 | -11.9% (active) | -14.5% (active) | -4.29% (active) | -10.4% (active) | -14.9% (active) | -9.66% (active) | -52.1% (active) | -13.3% (active) | -41.1% (active) | -16.4% (active)
3 | N#C/C(=C\c1ccc(-c2ccc(Cl)cc2)o1)c1ccc(Cl)cc1 | 79.2% | 61.2% | 14% | 62% | 21.6% | 74.8% | 91.4% | 78.7% | 49.2% | 99.7%
4 | FC(F)(F)c1[nH]ncc1-c1nc2c(N3CCCCC3)cc3[nH]ncc3c2c2c1CCCC2 | 5.17% (active) | 1.21% (active) | -73.8% (active) | 7.25% (active) | 3.57% (active) | 0.448% (active) | -68.2% (active) | -49.9% (active) | -68.9% (active) | -6.99% (active)
5 | COc1cc(OC)cc(C2C(C#N)=C(N)Oc3c2ccc2ccc(O)cc32)c1 (stereo not given) | 4.56% (active) | 7.81% (active) | 72% | 26.9% | 12.8% | 17.6% | -45.6% (active) | 28.9% | 0.698% (active) | 48.6%
6 | Cc1c(Cl)cccc1C(=O)Nc1nc2c(s1)CN(C(=O)Nc1cccc(C(F)(F)F)c1)CC2 | 11.8% | 1.39% (active) | 6.15% (active) | 36.7% | 22.2% | 6.43% (active) | 2.35% (active) | 27.8% | 18.9% | 44.4%
7 | Cc1cc(C)c(-c2c(O)c(Br)c(-c3c(C)cc(C)c(Br)c3C)c(O)c2Br)c(C)c1Br | 10.2% | 2.43% (active) | 33.4% | 47.5% | 19.8% | 27.7% | 1.69% (active) | 14.8% | -26% (active) | 49.1%
8 | O=C1Nc2ccccc2/C1=C/c1cn(C[C@@H](O)Cn2c3ccccc3c(=O)c3ccccc32)c2ccccc12 | 73.9% | 77.8% | 63.6% | 73.1% | 75.2% | 51.1% | 67.1% | 69.2% | 69.1% | 95.4%
9 | O=C(Nc1ccccc1)c1sc(-c2ccccc2)cc1O | 97.4% | 107% | 82.6% | 101% | 98.5% | 95.2% | 83.7% | 67% | 109% | 84.4%
10 | O=C(CN1C(=O)/C(=C/c2ccco2)SC1=S)NCCc1c[nH]c2ccc(F)cc12 | 101% | 112% | 78% | 102% | 103% | 94% | 99.6% | 87.8% | 96.9% | 112%
11 | Cc1nc2ccccc2c(/C=C/c2ccc(C(F)(F)F)cc2)c1C(=O)/C=C/c1ccccc1 | -49.4% (active) | -29.2% (active) | 31.3% | -66.5% (active) | -84.1% (active) | 12% | -79% (active) | -39.8% (active) | -92.2% (active) | -52.2% (active)
12 | COC(=O)/C(CCC=C(C)C)=C1\[C@@H](OC(C)=O)C[C@@]2(C)[C@H]1CC(=O)[C@H]1[C@@]3(C)CCC(N4CCCC4)[C@@H](C)[C@@H]3CC[C@@]12C (stereo not given in full) | 73.4% | 68.2% | 99.2% | 107% | 101% | 89.1% | 99.2% | 97.6% | 101% | 93.6%
13 | COc1ccc(C2=NN(C(=O)c3cc(OC)c(OC)c(OC)c3)C(c3ccc(N(C)C)cc3)C2)cc1 (stereo not given) | 10.6% | 19.1% | 18.1% | 37.6% | 15.6% | 20.6% | 5.24% (active) | 15.6% | 28.9% | 56.3%
14 | Oc1c(I)cc(-c2nc3ccccc3s2)cc1CN(Cc1ccccn1)Cc1ccccn1 | 22% | 21.3% | 40.1% | 20.9% | 8.16% (active) | 28.3% | -78.3% (active) | 10.5% | 3.14% (active) | 37.5%
15 | CCN(CC)S(=O)(=O)c1ccc(S(=O)(=O)N2CCC[C@@H](C(=O)N3CCN(C(=O)OC(C)(C)C)CC3)C2)cc1 | 91.8% | 91.5% | 48.7% | 68.8% | 81.6% | 77.5% | 18.2% | 62.4% | 58% | 97.6%
16 | CC1O[C@@H]2C[C@@](O)([C@H]1O)n1c3ccccc3c3c4c(c5c6ccccc6n2c5c31)C(=O)NC4=O (stereo not given in full) | 62% | 28.6% | 44.8% | 35% | 24.8% | 41.2% | 1.39% (active) | 9.56% (active) | 7.1% (active) | 69.1%
17 | COc1ccc(C2=C/C(=C\c3ccc(Cl)cc3)C(=O)N2/N=C/c2ccc(Cl)cc2)cc1 | 98.8% | 86.8% | 105% | 96.7% | 84.5% | 91.4% | 99.5% | 84.4% | 99.1% | 101%
18 | O=C1OCC2=C1C(c1cccc(F)c1)c1cc3c(cc1N2CCO)OCO3 (stereo not given) | 22.1% | 5.77% (active) | 16.9% | 32.9% | 21.7% | 25.1% | 22.8% | 47.2% | 34.9% | 59.5%
19 | COc1ccc(C2C(C#N)=C(N)Oc3c2sc2c(Br)cccc32)cc1 (stereo not given) | 19.1% | 5% (active) | 11.3% | 44.8% | 20.4% | 25.5% | 29.3% | 10.6% | 29.2% | 59.5%
20 | COc1ccc(NC(=O)c2cccc(C3CCc4c(cc(OC)c(OC)c4OC)O3)c2)cc1 (stereo not given) | 17.3% | 6.06% (active) | 13.1% | 33.3% | 23.4% | 5.96% (active) | 4.29% (active) | 31.6% | 28.7% | 47%
21 | COc1ccc(/C=C/C(=O)c2ccc(NC(=O)CSc3nnc(-c4cc(-c5ccccc5)nc5ccccc45)n3-c3ccccc3)cc2)cc1 | 92.5% | 98.1% | 100% | 101% | 102% | 89.9% | 97.5% | 87.3% | 96.5% | 98.4%
